Source: PubChem (several laboratories)
Most compounds without a hit are left out; they make up all but 1.3% or so of the library.
Gli-Sufu block: antagonists of Gli-Sufu signaling; inhibition, % at 5 µM; hit rate 0.74% among 340,000; Sufu-KO-LIGHT fibroblasts, Gli luciferase reporter luminescence;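 active = inhibition above about 55%, limit read from the data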
SRC3 inh: inhibits human SRC3 coactivator. Q9Y6Q9. HEK293 GAL4-SRC3 luciferase reporter, luminescence. inhibition, % at 3.6 µM. hit rate 0.17% among 360,000. AID 588352;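 active = inhibition above a per-campaign cutoff, the mean of all compounds plus 3 SD, cut at about 60% in these data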;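 note: higher means less SRC3-driven luciferase light from the GAL4 reporter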
COUP-TFII inh: NR2F2 (human) inhibition, primary screen | P24468 | hit rate 0.7% among 370,000 | inhibition, % at 8.6 µM | HEK293T NGFI-A luciferase reporter, luminescence;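 active = inhibition above a per-plate cutoff, mean inhibition of test wells between control levels plus 3 SD, cut at about 38% in these data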;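 note: cells cotransfected with COUP-TFII expression vector driving the NGFI-A reporter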
SRC2 inh: inhibits human steroid receptor coactivator 2. hit rate 0.17% among 370,000. Q15596. AID 651957. inhibition, % at 9 µM. HEK293 GAL4-SRC2 luciferase reporter, luminescence;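 active = inhibition above the mean inhibition of all tested compounds plus 3 SD, set per campaign, cut at about 52% in these data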
NR5A2 inv ag: inverse agonists of human LRH-1 (NR5A2) | HEK293T StAR-luciferase reporter, LRH-1 transfected, 24 h | O00482 | inhibition, % at 3.6 µM | hit rate 0.13% among 360,000;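 active = inhibition above the mean inhibition of all tested compounds plus 3 SD, cut at about 73% in these data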
Target sequence (O00482 whole entry, looked up): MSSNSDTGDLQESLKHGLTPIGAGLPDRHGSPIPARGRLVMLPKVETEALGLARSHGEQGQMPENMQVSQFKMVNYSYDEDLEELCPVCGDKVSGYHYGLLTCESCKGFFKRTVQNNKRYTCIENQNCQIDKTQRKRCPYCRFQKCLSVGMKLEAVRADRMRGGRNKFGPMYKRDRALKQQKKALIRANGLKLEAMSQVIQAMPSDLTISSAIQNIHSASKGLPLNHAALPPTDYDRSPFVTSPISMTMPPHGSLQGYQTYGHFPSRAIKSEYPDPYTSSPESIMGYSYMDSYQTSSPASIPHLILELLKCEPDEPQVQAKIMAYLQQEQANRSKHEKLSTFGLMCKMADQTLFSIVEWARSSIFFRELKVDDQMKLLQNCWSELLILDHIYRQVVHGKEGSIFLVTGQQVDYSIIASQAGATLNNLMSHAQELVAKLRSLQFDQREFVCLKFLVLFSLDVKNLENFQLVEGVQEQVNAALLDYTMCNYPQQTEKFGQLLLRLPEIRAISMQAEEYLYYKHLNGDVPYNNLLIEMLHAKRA
NCOA1 inh: human NCOA1 inhibition; AID 588354; HEK293 GAL4-SRC1 luciferase reporter, luminescence; inhibition, % at 3.6 µM; hit rate 0.12% among 360,000;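 active = inhibition above the campaign mean plus 3 SD, with each screening campaign given its own cutoff, cut at about 60% in these data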
Gli-Sufu confirm: confirmation of Gli-SUFU pathway antagonists. inhibition, % at 5 µM. shares compounds with Gli-Sufu block. AID 602428. Sufu-KO-LIGHT cells, Gli luciferase reporter, luminescence. hit rate 40% among 2,500;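 active = mean inhibition at 5 µM reaching about 45%, limit read from the data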
Gli cytotox: cytotoxic in Gli-SUFU antagonist counter-screen; AID 651994; shares compounds with Gli-Sufu block; cytotoxicity, % at 5 µM; Sufu-KO-LIGHT cells cytotoxicity, ATP luminescence; hit rate 32% among 2,500;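 active = mean cytotoxicity at 5 µM above about 25%, limit read from the data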;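 note: cells exposed to compound overnight for roughly 16 to 18 hours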
Wnt3a cs: counter-screen for Gli-SUFU antagonists: Wnt3a reporter inhibition. shares compounds with Gli-Sufu block. AID 651995. hit rate 20% among 2,500. Wnt-LIGHT cells, Wnt3a-driven luciferase reporter, luminescence. inhibition, % at 6.25 µM;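 active = mean inhibition above about 25%, limit read from the data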
Numbers stand for hits; n = inactive; x = not tested or not shown.

SMILES	Gli-Sufu block	SRC3 inh	COUP-TFII inh	SRC2 inh	NR5A2 inv ag	NCOA1 inh	Gli-Sufu confirm	Gli cytotox	Wnt3a cs
CC(C)C[C@H](NC1(C(=O)NCCc2c[nH]c3ccccc23)CCC1)C(=O)NCCCc1ccccc1	x	x	n	x	x	x	x	x	x
COC1C(CO)OC(n2c3c(Cl)cccc3c3c4c(c5c6cccc(Cl)c6[nH]c5c32)C(=O)NC4=O)C(O)C1O (centres undefined)	61.7	63.9	n	n	n	70.3	n	25.7	29.7
O=C(Nc1nc2ncccn2c1-c1ccccc1)c1ccc(F)cc1	x	x	n	n	x	x	x	x	x
Nc1ccc2c(c1)C(=O)c1ccccc1-2	n	n	n	n	n	n	x	x	x
COc1ccc(C(CCOC(=O)Oc2ccccc2)c2cc(OC)cc(OC)c2)cc1 (centres undefined)	x	x	n	n	x	x	x	x	x
COc1ccc(CNC2CCN(Cc3ccccc3)CC2)cc1	58	n	n	n	n	n	n	n	n
CCC1=Nc2cc(C(=O)NCc3ccco3)ccc2Sc2ccc(Cl)cc21	n	n	n	n	n	n	56	52	n
Cc1ccc(C)c(N2CCN(C(=O)c3ccc(CSc4nc5ccncc5[nH]4)cc3)CC2)c1	n	n	n	n	n	n	x	x	x
CN1CCN(C(=S)NC(=O)c2ccc(C(C)(C)C)cc2)CC1	60	n	n	n	n	n	n	n	n
COc1ccc(C)cc1NS(=O)(=O)c1ccc(-c2cnc(C3CC3)o2)cc1	66	n	n	n	n	n	62	66	n
CCCOc1ccccc1N/C(=N/c1nc(C)cc(C)n1)NC(=O)COc1ccc(OC)cc1	66.6	n	n	n	n	n	47.9	n	n
N#C/C(=C(/O)c1ccc(Br)s1)c1nc2ccccc2[nH]1	n	n	n	n	n	n	x	x	x
Cc1ccc(-n2c(SCc3nc4ccccc4[nH]3)nnc2-c2ccccn2)cc1	x	x	n	n	x	x	x	x	x
O=C(CCc1ccccc1-c1ccccc1CCNC(=O)c1c(F)cccc1F)NCc1ccccc1	x	x	n	n	x	x	x	x	x
CCn1c(=O)cc(SCC(=O)N2CCN(C3CCCCC3)CC2)c2ccccc21	97	n	n	n	n	n	46	n	n
CCC1CSC(Nc2ccc(C(=O)/C=C/c3ccc(Br)cc3)cc2)=N1 (centres undefined)	n	n	n	n	n	n	x	x	x
CN(CCOc1ccc(Cl)cc1)C(=O)c1cccc(S(=O)(=O)N2CCN(c3ccc(F)cc3)CC2)c1	70	n	x	x	n	n	64	26	n
Cc1cc(C)c(NC(=S)N(CCN(C)C)C(C)c2cccnc2)c(C)c1 (centres undefined)	n	n	n	n	n	n	x	x	x
Nc1[nH]c(C(=O)c2ccccc2)c(-c2ccccc2)c1C(=O)NCCc1c[nH]c2ccccc12	x	x	n	n	x	x	x	x	x
Cn1c(N2CCN(C(=O)NC34CC5CC(CC(C5)C3)C4)CC2)nc2ccccc21	n	n	n	n	n	n	x	x	x
COc1ccc2c(c1)C(C)=CC(C)(C)N2S(=O)(=O)c1ccc(Br)cc1	59	n	n	n	n	n	58	58	n
O=C(NCCc1c[nH]c2ccccc12)OCc1cn(Cc2ccccc2C(F)(F)F)nn1	x	x	n	n	x	x	x	x	x
CCC1=Nc2cc(C(=O)NCc3ccco3)ccc2Sc2ccccc21	n	n	n	n	n	n	x	x	x
CCOCCCNC(=O)c1cc2sc(Cl)cc2n1CC	59	n	n	n	n	n	n	n	n
COCCSc1ncccc1-c1nc2ccccc2[nH]1	x	x	n	n	x	x	x	x	x
SMILES	Gli-Sufu block	SRC3 inh	COUP-TFII inh	SRC2 inh	NR5A2 inv ag	NCOA1 inh	Gli-Sufu confirm	Gli cytotox	Wnt3a cs
COc1ccccc1N(C)S(=O)(=O)c1ccc(C(=O)Nc2ccc(N3CCOCC3)cc2)cc1	n	n	n	n	n	n	x	x	x
COc1cc(C=O)c(-c2c(C=O)cc(OC)c3c2OCO3)c2c1OCO2	63	n	n	n	n	n	n	n	n
O=C(c1cc2n(n1)C(C(F)(F)F)CC(c1ccc(Cl)cc1)N2)N1CCCC1 (centres undefined)	57.1	n	n	n	n	n	n	n	n
COC(=O)C1CN(C2CCCC2)CCS(=O)(=O)N1Cc1ccc(C)cc1 (centres undefined)	x	x	n	n	x	x	x	x	x
CC(C)=CCC/C(C)=C/C[C@]12C[C@H](C(=O)O)N(C(=O)OC(C)(C)C)[C@@H]1N(C(=O)OC(C)(C)C)c1ccccc12	x	x	n	x	x	x	x	x	x
O=S(=O)(NCc1cn2ccsc2n1)c1cccs1	n	n	n	n	n	n	x	x	x
COC(=O)[C@]12C[C@H](CC(=O)NCc3ccccc3)C(=O)N(Cc3ccco3)C1=C[C@H](C(C)(C)C)O[C@@H]2C	x	x	n	n	x	x	x	x	x
O=C(CN1CCN(Cc2ccccc2)CC1)Nc1nnc(C(F)(F)F)s1	63.4	n	n	n	n	n	n	n	n
COC(=O)c1cn(-c2ccc3c(c2)[C@@]2(CC(=O)N(C)C2c2ccccc2)C(=O)N3CC(C)C)nn1 (some centres undefined)	x	x	n	n	x	x	x	x	x
CCOC(=O)c1ccc(NC(=S)N(CCCN2CCN(C)CC2)Cc2cccs2)cc1	60	n	n	n	n	n	n	27	n
c1ccc2c(c1)Nc1cc3ccccc3cc1S2	n	n	n	n	n	n	x	x	x
Cc1nn(Cc2noc(C(=O)NC3CCC(C)CC3)n2)c(C)c1Br (centres undefined)	n	n	n	n	n	n	80	29	n
COC(=O)[C@]12C[C@H](CC(=O)N3CCN(C(=O)c4ccco4)CC3)C(=O)N(CCc3ccc(OC)c(OC)c3)C1=C[C@H](C1CCCC1)O[C@@H]2C	x	x	n	n	x	x	x	x	x
CCCCC(=O)NC(c1ccc(Cl)cc1Cl)c1ccc2cccnc2c1O (centres undefined)	86	n	n	n	n	n	83	34	82
Cc1ccc(-c2nn(C)c(=O)c3ccccc23)cc1S(=O)(=O)N1CCOCC1	n	n	n	n	n	n	n	n	n
CCN(CC)C(=O)CC[C@H]1CC[C@]2(CCCN(Cc3cccc4ccccc34)C2)O1	x	x	n	n	x	x	x	x	x
O=C(c1cc(F)cc(F)c1)N1CCCC(c2nc(-c3cccs3)no2)C1 (centres undefined)	x	x	n	n	x	x	x	x	x
CC(=O)Nc1ccc(S(=O)(=O)N(C)Cc2ccccc2)cc1	n	n	n	n	n	n	x	x	x
CC1(c2ccc3ccccc3c2)NC(=O)N(CC(=O)N2CCN(Cc3ccc(C#N)cc3)CC2)C1=O (centres undefined)	68	n	x	x	n	n	71	n	32
Cc1ccc(OCC(=O)c2cc(C)n(CC(F)(F)F)c2C)c([N+](=O)[O-])n1	n	n	n	n	n	n	x	x	x
COc1ccc(NC(=O)CN(C)CC(=O)Nc2cccc(C(C)=O)c2)cc1	n	n	n	n	n	n	x	x	x
O=C(O)Cn1cnc2c(OCc3ccccc3)ncnc21	n	n	n	n	n	n	x	x	x
C=CCOC(=O)N[C@H](c1ccccc1)[C@H](C)/C=C/CC(=O)OC	x	x	n	n	x	x	x	x	x
Cc1ccc(C2=C(CC(=O)O)C(=O)CC2)cc1	55.5	n	n	n	n	n	n	n	n
